tim10-1 inh: growth inhibitors of tim10-1 mutant yeast, primary screen, luminescence, uHTS; S. cerevisiae tim10-1 ts strain growth, BacTiter-Glo, 24 h; inhibition, % at 20 µM; actives 2.2% (n = 330,000);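 active = inhibition of at least 40%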;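 note: mutant grown at 25 °C; 0% = DMSO wells with yeast and 100% = wells holding no yeast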
SKKanGAS inh: S. pyogenes SKKanGAS growth inhibitors in kanamycin, primary screen, streptokinase expression inhibitor project, SKKanGAS strain, BacTiter-Glo luminescence | 6 h | inhibition, % at 7.5 µM | actives 1.3% (n = 300,000) | AID 1662, 2009;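 active = mean replicate score, as percent of positive control median, at least 50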;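 note: strain carries kanamycin resistance gene driven by streptokinase promoter and grows in 40 µg/ml kanamycin; loss of luminescence reflects streptokinase promoter inhibition or plain growth inhibition; 0% = median of DMSO wells and 100% = positive control at its reference dose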
tim23-1 inh: growth inhibitors of tim23-1 mutant yeast, primary screen, luminescence, uHTS | S. cerevisiae tim23-1 growth, BacTiter-Glo luminescence, 24 h | inhibition, % at 20 µM | actives 1.3% (n = 330,000);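 active = growth inhibition of the mutant yeast at or above 50%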;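 note: temperature-sensitive mutant grown at 25 °C; plate controls were DMSO-treated mutant yeast for no effect and medium wells lacking yeast for full effect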
ATG4B inhibitor: ATG4B protease inhibitors, primary screen, biochemical, fluorescence, uHTS; Cysteine protease ATG4B (Homo sapiens), Q9Y4P1; ATG4B cleavage of LC3-PLA2, NBD-HPC fluorescence, 1 h; inhibition, % at 8.33 µM; actives 0.51% (n = 340,000); AID 504462, 2011; in the data active = inhibition above about 40%
Target sequence (Q9Y4P1 whole entry, looked up): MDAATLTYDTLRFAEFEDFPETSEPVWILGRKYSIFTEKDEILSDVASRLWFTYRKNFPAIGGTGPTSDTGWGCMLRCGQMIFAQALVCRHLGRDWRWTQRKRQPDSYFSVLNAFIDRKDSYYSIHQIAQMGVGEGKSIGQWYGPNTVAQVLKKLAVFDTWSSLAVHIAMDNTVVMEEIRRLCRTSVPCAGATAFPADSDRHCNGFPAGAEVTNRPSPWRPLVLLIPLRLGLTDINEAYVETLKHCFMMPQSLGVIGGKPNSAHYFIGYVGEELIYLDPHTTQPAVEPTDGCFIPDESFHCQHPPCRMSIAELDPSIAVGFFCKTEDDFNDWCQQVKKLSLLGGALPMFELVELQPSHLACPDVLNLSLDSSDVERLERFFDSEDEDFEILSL
TIM10 inh: growth inhibitors of isogenic TIM10 control yeast, primary screen, counter-screen for tim10-1 yeast inhibitor project, luminescence, uHTS; inhibition, % at 10 µM; actives 1.4% (n = 330,000); S. cerevisiae TIM10 strain growth, BacTiter-Glo luminescence, 24 h;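 active = inhibition of 40% or more at the single tested concentration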;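 note: wild-type TIM10 isogenic control strain grown at permissive 25 °C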
PfHsp90 set2: growth inhibition of PfHsp90-expressing yeast, primary screen, antimalarial PfHsp90 inhibitor project, S. cerevisiae, BacTiter-Glo luminescence, single point, set 2. BacTiter-Glo ATP, 48 h; yeast lacking PDR1 and PDR3 efflux regulators. inhibition, % at 9.4 µM. actives 0.32% (n = 310,000). AID 504621, 2011;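 active = every replicate shows inhibition above about 80%, whatever the replicate mean, limit read from the data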;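 note: 0% = DMSO neutral controls and 100% = 20 µM radicicol positive controls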
* = called active by the depositor. Hits are enriched below; roughly 4.7% of the tested compounds scored in any of these assays.

Cc1noc(C)c1CSCC(=O)Nc1nc2ccc(S(C)(=O)=O)cc2s1 was read as tim10-1 inh 1.2, SKKanGAS inh -1.8, tim23-1 inh -6.5, ATG4B inhibitor -0.8 and TIM10 inh -8.0.
Cc1ccc(/C(N)=N/OC(=O)Cc2ccccc2)cc1 was read as tim10-1 inh 33.0, SKKanGAS inh 9.5, tim23-1 inh 27.8, ATG4B inhibitor -1.6, TIM10 inh 39.6 and PfHsp90 set2 -14.6.
For COc1cc(/C=C2/SC(=S)N(Cc3ccccc3)C2=O)cc(Cl)c1O the results were SKKanGAS inh 73.2*, ATG4B inhibitor 25.9 and PfHsp90 set2 20.5.
Screening O=Nc1ccc(O)c2ncccc12 returned tim10-1 inh 13.5, SKKanGAS inh 3.6, tim23-1 inh -3.6, ATG4B inhibitor -8.3, TIM10 inh -6.6 and PfHsp90 set2 7.2.
Screening Cc1ccccc1Nc1c(-c2ccccn2)nc2c(C)cccn12 returned tim10-1 inh 2.9, SKKanGAS inh 81.1*, tim23-1 inh 11.7, ATG4B inhibitor 6.1, TIM10 inh 28.0 and PfHsp90 set2 -50.4.
For C=CCN1C(=O)C(CC(=O)O)SC1=Nc1ccc(C(=O)O)cc1 (stereo not given) the results were tim10-1 inh 10.6, SKKanGAS inh 2.6, tim23-1 inh 6.2, ATG4B inhibitor -1.8, TIM10 inh -16.7 and PfHsp90 set2 30.7.
`Cc1ccc2c(c1)N(C)/C(=C/c1cccc[n+]1CCO)S2` gave tim10-1 inh -11.0, SKKanGAS inh 0.7, tim23-1 inh -3.4, ATG4B inhibitor -1.6, TIM10 inh 11.6 and PfHsp90 set2 -4.4.
Screening Oc1ccccc1N=N/C(=N/Nc1ccccc1O)c1ccccc1 returned tim10-1 inh -2.4, SKKanGAS inh 7.2, tim23-1 inh -1.4, ATG4B inhibitor -0.7, TIM10 inh 7.6 and PfHsp90 set2 18.8.
Screening O=c1[nH]c(=O)n([C@H]2C[C@H](O)[C@@H](CO)O2)cc1F returned SKKanGAS inh 92.0*, ATG4B inhibitor -0.4 and PfHsp90 set2 8.4.
Cc1nn(-c2ccccc2)c(Cl)c1C1C(C#N)=C(N)OC2=C1C(=O)CC(C)(C)C2 (stereo not given) was read as tim10-1 inh 18.4, SKKanGAS inh 84.9*, tim23-1 inh 11.3, ATG4B inhibitor -3.1, TIM10 inh 13.1 and PfHsp90 set2 -11.5.
For Cc1cccc(NC(=O)c2nc[nH]c2C(=O)NCCCCCNC(=O)OC(C)(C)C)c1 the results were tim10-1 inh 15.8, tim23-1 inh 21.5, ATG4B inhibitor -5.0, TIM10 inh 15.4 and PfHsp90 set2 -63.4.
`COc1ccccc1CN1CCNC(=O)C1CC(=O)N(C)Cc1ccon1` (stereo not given) gave tim10-1 inh 10.8, SKKanGAS inh 2.9, tim23-1 inh 2.4, ATG4B inhibitor -10.3, TIM10 inh -14.0 and PfHsp90 set2 8.8.
`Cc1ccc(NS(=O)(=O)c2cc(C(=O)N3CCN(CCO)CC3)ccc2C)cc1` gave tim10-1 inh -0.7, tim23-1 inh 0.3, ATG4B inhibitor -6.0 and TIM10 inh 5.7.
For CCOC(=O)c1ccc(NC(=O)C2COc3ccccc3O2)cc1 (stereo not given) the results were tim10-1 inh 22.3, SKKanGAS inh -2.0, tim23-1 inh 37.7, ATG4B inhibitor -2.7, TIM10 inh -4.0 and PfHsp90 set2 5.4.
For COc1ccc(CNc2oc(Cc3cccc4ccccc34)nc2C#N)cc1 the results were tim10-1 inh 14.1, SKKanGAS inh 54.1*, tim23-1 inh 7.2, ATG4B inhibitor -10.7, TIM10 inh -7.7 and PfHsp90 set2 -10.3.
Screening O=C(N/N=C/c1cc([N+](=O)[O-])ccc1O)c1cccc2cc[nH]c12 returned tim10-1 inh -2.1, SKKanGAS inh 89.4*, tim23-1 inh -18.2, ATG4B inhibitor 0.6, TIM10 inh 4.0 and PfHsp90 set2 -1.3.
